In publication PMC4336329 (PLoS ONE, 2015):
About 2,200 (0.71%) of roughly 310,000 compounds showed an effect of 50% or more. Effects have a minus sign here. What follows is part of a selection rich in strong results, with near analogues and random picks from the rest.

Biological target: human ether-à-go-go-related gene (hERG) potassium channel (human, UniProt Q12809)
Experiment: primary screen, population patch clamp on CHO cells stably expressing hERG; higher = less effect of the substance

human ether-à-go-go-related gene (hERG) potassium channel, sequence (Q12809 whole entry, looked up): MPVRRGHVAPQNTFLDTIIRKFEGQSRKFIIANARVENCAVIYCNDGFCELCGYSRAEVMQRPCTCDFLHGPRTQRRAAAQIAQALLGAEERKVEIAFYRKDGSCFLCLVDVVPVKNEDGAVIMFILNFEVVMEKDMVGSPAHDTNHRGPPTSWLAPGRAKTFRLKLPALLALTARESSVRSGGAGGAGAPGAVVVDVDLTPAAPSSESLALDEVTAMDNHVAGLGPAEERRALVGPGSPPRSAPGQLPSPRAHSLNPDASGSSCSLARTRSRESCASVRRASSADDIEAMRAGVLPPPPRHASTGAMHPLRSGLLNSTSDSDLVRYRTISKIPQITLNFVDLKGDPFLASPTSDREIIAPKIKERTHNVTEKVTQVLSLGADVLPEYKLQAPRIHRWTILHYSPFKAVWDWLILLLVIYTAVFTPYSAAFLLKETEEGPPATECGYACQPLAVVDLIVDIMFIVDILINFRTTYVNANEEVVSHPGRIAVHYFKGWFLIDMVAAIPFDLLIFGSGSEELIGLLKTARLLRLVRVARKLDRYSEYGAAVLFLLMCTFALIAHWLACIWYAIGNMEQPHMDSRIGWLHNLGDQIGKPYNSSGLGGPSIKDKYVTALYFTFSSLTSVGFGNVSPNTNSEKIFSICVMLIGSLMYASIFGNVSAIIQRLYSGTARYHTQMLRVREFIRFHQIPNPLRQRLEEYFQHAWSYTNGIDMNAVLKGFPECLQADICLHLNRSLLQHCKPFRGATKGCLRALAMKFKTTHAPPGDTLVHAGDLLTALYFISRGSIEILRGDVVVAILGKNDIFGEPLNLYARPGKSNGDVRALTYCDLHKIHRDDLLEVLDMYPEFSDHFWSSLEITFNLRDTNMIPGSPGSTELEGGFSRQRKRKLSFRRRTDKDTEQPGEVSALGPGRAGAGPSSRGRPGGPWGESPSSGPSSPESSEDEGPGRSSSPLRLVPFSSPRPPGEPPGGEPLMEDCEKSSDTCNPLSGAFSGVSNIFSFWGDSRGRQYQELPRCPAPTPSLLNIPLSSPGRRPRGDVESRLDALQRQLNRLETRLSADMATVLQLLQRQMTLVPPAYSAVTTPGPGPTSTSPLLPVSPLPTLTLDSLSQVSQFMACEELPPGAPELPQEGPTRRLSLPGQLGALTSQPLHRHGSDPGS

SMILES | hERG current change (%, negative = inhibition) at 1uM [%]
O=C(NNC(=O)c1sc2cccc(Cl)c2c1Cl)Nc1ccccc1 | 13.9
Cc1ccc(S(=O)(=O)N(CCC#N)CCN2CCCC2)cc1 | 2.4
c1ccc(-c2nc(N3CCOCC3)c3ccccc3n2)nc1 | 5.13
Cc1ccc(NC(=O)Cn2cccc2C2=NC(c3ccccc3)CO2)c(C)c1 (stereo not shown) | 3.9
Cc1cc(=O)[nH]c(SC(C)C(=O)Nc2cccc3ccccc23)n1 (stereo not shown) | 6.33
Cc1cc(C)nc(-n2ncc3c2CC(C)CC3=O)n1 (stereo not shown) | 11.4
O=C(c1ccco1)N1CCN(C(=O)C2CC(=O)N(c3ccccc3)C2)CC1 (stereo not shown) | -1.56
COc1cc(CN2CCN(CCCc3ccccc3)CC2CCO)cc(OC)c1 (stereo not shown) | -46.8
CCC(=O)Nc1ccc2c(c1)nc(CCN1CCN(c3ccccn3)CC1)n2C | 4.59
COc1ccc(-c2cc(C)no2)cc1S(=O)(=O)Nc1cccc(C)c1 | 15.5
Cc1c(C(=O)N2CCN(c3ncccn3)CC2)oc2ccc(Cl)cc12 | 2.57
O=C(Nc1ccccc1N1CCCC1)c1ccccc1F | 6.48
CCN(CC)CCSc1nc2ccccc2n1Cc1ccccc1.Cl | -79
Cc1ccc(C(=O)N/C(=C/c2ccc(-c3cccc([N+](=O)[O-])c3)o2)C(=O)NC(C)C)cc1 | 10.1
CCCc1[nH]n(-c2nc3ccccc3s2)c(=O)c1C=NCCCOC | -9.11
CCC(C)N(CCNC(=O)CC1Oc2ccccc2NC1=O)C1CCCCC1 (stereo not shown) | -35.6
CN(C)CCCN(C(=O)c1ccco1)c1nc2c(F)cc(F)cc2s1.Cl | -60.2
CC(C)Oc1cccc(C(=O)C2CCCN(C(=O)c3cncs3)C2)c1 (stereo not shown) | 4.28
O=C(O)C(=O)O.O=[N+]([O-])c1ccc(OCCN2CCNCC2)cc1 | -52.2
COc1cccc(CNC(=O)CCC2CCCN(c3cc(C)nc(N4CCCC4)n3)C2)c1 (stereo not shown) | -74
N=c1c(S(=O)(=O)c2ccc(Cl)cc2)cc2c(=O)n3ccccc3nc2n1Cc1cccnc1 | 7.26
Cc1cc(C(=O)CN2CCN(CC(=O)Nc3ccc(F)cc3)CC2)c(C)n1C1CC1 | -72.3

SMILES | hERG current change (%, negative = inhibition) at 1uM [%]
Cc1ccc(Nc2c3c(nc4ccccc24)CCC3)cc1.Cl | -57.7
Cc1ccc(OCC(O)CN2CCN(CC(O)COc3ccc(C)cc3)CC2)cc1 (stereo not shown) | -8.83
COc1ccc(CCNC(=O)c2cc(C)oc2C)cc1 | 10.3
COc1ccccc1NC(=O)CN1CCN(CC(=O)Nc2ccc3c(c2)OCO3)CC1 | -67.3
COc1ccc(OCC(=O)Nc2c(C(=O)N3CCC(N4CCCCC4)CC3)oc3ccccc23)cc1 | -82.8
COc1ccc(N(C(=O)/C=C/c2ccccc2)C2=CC3CCC(C2)N3C)cc1.Cl (stereo not shown) | -70.3
COC(=O)c1nc[nH]c1C(=O)OC | 18.4
CCN(CC)CCN1C(=O)Cn2c(C)c(C)c3cccc1c32.O=C(O)C(O)C(O)C(=O)O | -56.1
CCCCC(=O)N1CCN(c2ccc(OC)cc2[N+](=O)[O-])CC1 | -54.5
Cc1ccc(S(=O)(=O)c2cc3c(=O)n4ccccc4nc3n(C3CCCCC3)c2=N)cc1 | -0.427
CN1CCN(C(=O)/C(=C/c2cccs2)NC(=O)c2ccco2)CC1 | -62.1
CCOC(=O)C1(CCOc2ccccc2)CCN(Cc2ccc(NC(C)=O)cc2)CC1 | -38.6
O=C1Nc2c(c(=O)[nH]c(=O)n2Cc2ccccc2)C1(NS(=O)(=O)c1ccccc1)C(F)(F)F (stereo not shown) | 14.5
CC(=O)N1N=C(c2ccc(Br)cc2)CC1c1cn(C)c2ccccc12 (stereo not shown) | 9.41
COCCN1CC(=O)N2C(c3cccc(C)c3)c3[nH]c4ccccc4c3C[C@H]2C1=O (stereo partly shown) | 1.07
CCCCCCSc1nnc(N)s1 | 7.6
O=C(Nc1cccc2ccccc12)/C(=C/c1cccc([N+](=O)[O-])c1)NC(=O)c1cccs1 | -37.8
CN1CCCN(C(=O)/C=C/c2ccc(F)cc2)CC1 | -5.11
CC1CCN(CCOCCOc2ccc(Br)cc2Cl)CC1.O=C(O)C(=O)O | -52
CC(CCc1ccccc1)NC(=O)COC(=O)c1ccc([N+](=O)[O-])cc1 (stereo not shown) | 5.37
Cc1noc(C)c1C(=O)Nc1nc2ccc(F)cc2s1 | 2.2
CC(Oc1ccccc1)C(=O)N=C1SC2CS(=O)(=O)CC2N1CCc1ccccc1 (stereo not shown) | 8.75

SMILES | hERG current change (%, negative = inhibition) at 1uM [%]
N#Cc1cc([N+](=O)[O-])ccc1N1CCCC1 | -12.3
Cc1ccc(S(=O)(=O)N2c3ccccc3-c3c(ssc3=S)C2(C)C)cc1 | -1.68
CCC1CCCN1Cn1cnc2c([nH]c3ccc(C)cc32)c1=O (stereo not shown) | -54.9
CN1CCNC(=O)C1CC(=O)N1CC=C(c2ccc(F)cc2)CC1 (stereo not shown) | 16.2
CCCCNC(C(=O)Nc1ccc([N+](=O)[O-])cc1Br)c1ccccc1 (stereo not shown) | 10.5
CC(=O)Nc1ccc(NC2CCCCC2NS(=O)(=O)c2ccc(Cl)cc2)cc1 (stereo not shown) | 12
CN1CCN(S(=O)(=O)c2cccc(C(=O)Oc3cccc(C#N)c3)c2)CC1 | 11.8
O=C(Nc1ccc(F)cc1)C1CC2CCC1C2 (stereo not shown) | 12.7
Cc1nc2ccccc2nc1CN1CCN(Cc2ccc(F)c(F)c2)C(CCO)C1 (stereo not shown) | -6.36
CN(C)C/C=C(/c1ccc(Br)cc1)c1cccnc1.Cl | -60.8
CCCCOC(=O)c1ccc(NC(=O)/C=C/c2cccs2)cc1 | 1.76
Cc1ccc(CN2CCN(Cc3cccc(-n4cccn4)c3)CC2CCO)cc1 (stereo not shown) | -80.1
CC(CC(=O)O)CC(=O)NNC(=O)c1cccc(Br)c1 (stereo not shown) | 8.72
CCOC(=O)c1sc2nc(C)nc(NCc3ccccc3)c2c1C | 16.7
COc1ccc(-c2[nH]c(-c3ccc(C)cc3)nc2SCC(=O)Nc2nccs2)cc1 | 21.6
O=S(=O)(c1ccccc1)N(CC(O)CN1CCCC1)c1ccccc1 (stereo not shown) | 3.65
Cc1ccc(OC(=O)c2ccccc2C(=O)OCC(F)(F)C(F)F)cc1 | 14
CCOC(=O)c1cnc2c(OC)cccc2c1Oc1ccccc1 | 11
OCC1(Cc2ccccc2)CCCN(Cc2cn[nH]c2-c2ccccc2)C1 (stereo not shown) | 6.96
C=CCNC(=O)c1sc(=S)n(-c2ccc(C(=O)OCC)cc2)c1N | 2.24
Cn1nc(C(=O)NCCCN2CCCCC2)c2c1-c1ccccc1SC2 | -24.8
O=C(CSc1nc2ccccc2c(=O)[nH]1)N1CCN(c2ccccc2)CC1 | 12.9

SMILES | hERG current change (%, negative = inhibition) at 1uM [%]
O=C(NCCc1cccc(Cl)c1)c1cc2ccccc2oc1=O | 12.5
CCN(CC)S(=O)(=O)c1ccc(/C=C/C(=O)OCC(=O)NNC(=O)c2ccc(OC)cc2)cc1 | 9.94
CC1(C)Cc2c(cnn2-c2cccc(F)c2)C(NC(=O)c2csnn2)C1 (stereo not shown) | -85
CCCC(=O)Nc1ccc(N2CCN(CC)CC2)c(Cl)c1.Cl | -17.9
CC(=O)Nc1cc(C(C)(C)C)c(O)c(C(C)(C)C)c1 | 13.4
COc1ccccc1CCNC(C)CCc1ccc(O)cc1 (stereo not shown) | -10.8
N#Cc1ccc(CN2CCN(C(=O)c3ccc(S(=O)(=O)N4CCCCCC4)cc3)CC2)cc1 | -5.24
CCOC(=O)CSc1nc2ccccc2c(=O)n1Cc1ccco1 | 0.785
c1ccc2c(c1)nc(NCc1ccc3c(c1)OCO3)n2CCN1CCOCC1 | -40.7
O=C(Cc1ccc(NS(=O)(=O)c2cccc(C(F)(F)F)c2)cc1)NCCN1CCOCC1 | 5.88
O=[N+]([O-])c1cc2c(cc1CN1CCN(c3ccc(F)cc3)CC1)OCO2 | 7.89
COCc1c(C(=O)NCc2ccccc2CN2CCCC2)oc2ccccc12 | -34
CC(NC(=S)NCCCN1CCOCC1)C12CC3CC(CC(C3)C1)C2 (stereo not shown) | 12.9
CC(=O)c1cccc(NC(=O)C2CCCN(S(=O)(=O)c3ccccc3)C2)c1 (stereo not shown) | 7.51
CCC1(CC)C(=O)NC(=O)NC1=NCCc1c[nH]c2ccccc12 | 21.2
COc1cccc(CN2CCN(Cc3[nH]c4ccccc4c3C)CC2CCO)c1 (stereo not shown) | -11.2
CCOC(=O)C1(Cc2cccc(OC)c2)CCN(Cc2cccc(O)c2)CC1 | -9.46
COc1ccc(C(=O)/C=C/c2cn(CN3CCN(C)CC3)c3ccccc23)cc1 | -3.29
CCN1CCN(c2nc(-c3ccccn3)nc3ccccc23)CC1 | -17.5
CCN1CCN(CC2COc3ccccc3O2)CC1.Cl (stereo not shown) | 7.79
CCn1c(/C=C/Nc2ccccc2)[n+](CC)c2ccc(Cl)cc21.[I-] | -82.8
CCN1/C(=C/C=C/C=C/C=C/c2sc3ccccc3[n+]2CC)Sc2ccccc21.[I-] | 7.57
